Measurements published in PubChem BioAssay (NCI).
“And” between values parts separate entries of the source, which are not always exact repeats. Equal values may be shown once. About 83,000 compounds went through this panel and 20% of them were active in at least one assay; those are over-represented in the sample as a whole.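 Results are percent growth after 48 hours of single-concentration exposure. 100 means growth as in untreated cells, lower positive values show inhibition; negative values down to -100 show cell death.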 The source made the active and inactive calls. The calls were made as follows: active = growth percent below 10; inactive = the rest.

How the values were obtained:
Experiment in all cases: NCI-60 one-dose screen, 48 h (100 = growth as untreated, 0 = no growth, -100 = all killed)
Details in all cases: 10 µM unless noted
NCI-H23 lung = tested on: NCI-H23 lung
NCI-H226 lung = tested on: NCI-H226 lung
NCI-H322M lung = tested on: NCI-H322M lung
HOP-62 NSCLC = tested on: HOP-62 NSCLC
NCI-H460 lung = tested on: NCI-H460 lung
HOP-92 NSCLC = tested on: HOP-92 NSCLC
786-0 renal = tested on: 786-0 renal
COLO 205 colon = tested on: COLO 205 colon
DU-145 prostate = tested on: DU-145 prostate
K-562 leukemia = tested on: K-562 leukemia
MALME-3M melanoma = tested on: MALME-3M melanoma
MDA-MB-231 breast = tested on: MDA-MB-231 breast
RXF 393 renal = tested on: RXF 393 renal
SF-268 CNS = tested on: SF-268 CNS
SF-295 CNS = tested on: SF-295 CNS
SF-539 CNS = tested on: SF-539 CNS
UACC-257 melanoma = tested on: UACC-257 melanoma
M14 melanoma = tested on: M14 melanoma
NCI-H522 lung = tested on: NCI-H522 lung
A549/ATCC NSCLC = tested on: A549/ATCC NSCLC

Measured: growth

COc1ccccc1NC(=O)OCC#CCOC(=O)Nc1ccccc1OC
inactive: NCI-H23 lung 101% and 95.5% | NCI-H226 lung 97.8% and 90.5% | NCI-H322M lung 112% and 98.4% | HOP-62 NSCLC 102% and 91.8% | NCI-H460 lung 110% and 94.7% | HOP-92 NSCLC 83.1% | 786-0 renal 108% and 88.2% | COLO 205 colon 107% and 120% | DU-145 prostate 146% and 96.5% | K-562 leukemia 75% and 57.3% | MALME-3M melanoma 96.6% | MDA-MB-231 breast 102% and 105% | RXF 393 renal 102% and 90.3% | SF-268 CNS 116% and 89.4% | SF-295 CNS 105% and 94% | SF-539 CNS 99.9% and 91.6% | UACC-257 melanoma 100% and 91.1% | M14 melanoma 106% and 95.5%

CCc1c(CC(=O)O)c2cc(C)ccc2n1Cc1ccc(Cl)cc1
inactive: NCI-H23 lung 97.3% and 90% | NCI-H226 lung 94.9% and 97.8% | NCI-H322M lung 76.3% and 280% | HOP-62 NSCLC 94.7% and 70.2% | NCI-H460 lung 103% and 95.8% | HOP-92 NSCLC 88% and 91.7% | NCI-H522 lung 85% and 81.5% | 786-0 renal 106% and 47% | COLO 205 colon 123% | DU-145 prostate 106% and 105% | K-562 leukemia 152% | MALME-3M melanoma 95.1% and 200% | MDA-MB-231 breast 110% and 100% | RXF 393 renal 76.8% | SF-268 CNS 96.3% and 99.4% | SF-295 CNS 91.6% and 84.9% | SF-539 CNS 97.4% and 90.2% | UACC-257 melanoma 87.7% | M14 melanoma 101% and 85.4%

O=[N+]([O-])c1ccc(/C=N\NC(=S)Nc2ccc(F)cc2)cc1
inactive: NCI-H23 lung 101% and 88.3% | NCI-H226 lung 105% and 91.1% | NCI-H322M lung 86.6% and 97.9% | HOP-62 NSCLC 105% and 94.6% | NCI-H460 lung 95.3% and 87% | HOP-92 NSCLC 107% and 75.7% | A549/ATCC NSCLC 82.1% and 90.9% | 786-0 renal 105% and 98.5% | COLO 205 colon 104% and 103% | DU-145 prostate 102% and 87.1% | K-562 leukemia 104% | MALME-3M melanoma 92.6% | MDA-MB-231 breast 77.5% and 77.6% | RXF 393 renal 98% and 105% | SF-268 CNS 102% and 99.8% | SF-295 CNS 102% | SF-539 CNS 102% and 58.6% | UACC-257 melanoma 91.4% and 104% | M14 melanoma 113% and 96.8%

CCOc1ccc2nc3cc(N)ccc3c(N)c2c1
0.893% (active) and 10.4% (inactive): NCI-H522 lung
active: MALME-3M melanoma -18.6% and -14.8% | SF-268 CNS -39.5% and -36.7%
inactive: NCI-H23 lung 46.3% and 40.5% | NCI-H226 lung 20.2% and 44.6% | NCI-H322M lung 36.7% and 28.8% | HOP-62 NSCLC 23% and 26.8% | NCI-H460 lung 29.3% and 61.9% | HOP-92 NSCLC 58.3% | 786-0 renal 24.2% and 13.8% | COLO 205 colon 71.1% and 75.9% | DU-145 prostate 64.2% and 67.6% | K-562 leukemia 113% and 57.9% | MDA-MB-231 breast 86.5% | RXF 393 renal 55.5% and 43.2% | SF-295 CNS 30.4% and 16.5% | SF-539 CNS 34.9% and 31.7% | UACC-257 melanoma 62.3% and 67.3% | M14 melanoma 90.3% and 75.8%

OCCN1CCN(CCO)CC1
inactive: NCI-H23 lung 95.3% and 99.7% and 110% | NCI-H226 lung 107% and 97.5% | NCI-H322M lung 106% and 85.9% and 115% | HOP-62 NSCLC 100% and 79.5% and 106% | NCI-H460 lung 111% and 98.6% and 108% | HOP-92 NSCLC 102% and 85% and 95.2% | A549/ATCC NSCLC 89.5% and 73% and 115% | 786-0 renal 108% and 99.5% and 99.4% | COLO 205 colon 105% and 113% | DU-145 prostate 117% and 111% and 123% | K-562 leukemia 96.3% and 100% and 104% | MALME-3M melanoma 105% and 97.4% and 107% | MDA-MB-231 breast 106% and 107% and 114% | RXF 393 renal 114% and 95.6% and 120% | SF-268 CNS 107% and 101% and 105% | SF-295 CNS 94.9% and 82.6% and 110% | SF-539 CNS 105% and 91.1% and 106% | UACC-257 melanoma 117% | M14 melanoma 102% and 91.1% and 103%

CN(C)c1ccc2nc3ccc(N)cc3[n+](-c3ccccc3)c2c1
inactive: NCI-H23 lung 10.4% and 20.6% | NCI-H226 lung 54.7% and 72.4% | NCI-H322M lung 66.1% and 40.3% | HOP-62 NSCLC 12.6% and 42.7% | 786-0 renal 56.3% and 38.7% | MDA-MB-231 breast 51.6% and 15.7% | RXF 393 renal 65.6% and 73.1% | M14 melanoma 40.8% and 15%
9.29% (active) and 18.5% (inactive): K-562 leukemia
29% (inactive) and -39.8% (active): SF-295 CNS
19.8% (inactive) and -29.8% (active): SF-539 CNS
62.1% (inactive) and -27.6% (active): A549/ATCC NSCLC
active: NCI-H460 lung 9.65% and 9.63% | COLO 205 colon -62.8% and -12.6% | MALME-3M melanoma 4.82% and -9.23% | UACC-257 melanoma -12.2% and -21%
46.7% (inactive) and 2.32% (active): DU-145 prostate
-3.42% (active) and 38.1% (inactive): HOP-92 NSCLC
30.3% (inactive) and 7.92% (active): SF-268 CNS

CCOc1ccc2c(S(=O)(=O)O)cccc2c1[N+](=O)[O-]
inactive: NCI-H23 lung 94.5% and 102% | NCI-H226 lung 97.1% and 94% | NCI-H322M lung 102% and 104% | HOP-62 NSCLC 102% and 105% | NCI-H460 lung 99.1% and 105% | NCI-H522 lung 99.7% and 122% | A549/ATCC NSCLC 97.2% and 101% | 786-0 renal 113% and 111% | COLO 205 colon 107% and 103% | DU-145 prostate 104% and 116% | K-562 leukemia 101% and 88.4% | MALME-3M melanoma 106% and 101% | MDA-MB-231 breast 106% and 110% | RXF 393 renal 114% and 100% | SF-268 CNS 99.1% and 96.2% | SF-295 CNS 104% and 107% | SF-539 CNS 102% and 107% | UACC-257 melanoma 114% and 100% | M14 melanoma 108% and 99.6%

CCCCCCCCCCCCCCCc1cc(O)ccc1N
active: SF-539 CNS -40.5% and -83.9%
inactive: NCI-H23 lung 90.5% and 89.6% | NCI-H226 lung 33.9% and 99.6% | NCI-H322M lung 102% and 84.1% | HOP-62 NSCLC 103% and 110% | NCI-H460 lung 109% and 102% | HOP-92 NSCLC 105% | A549/ATCC NSCLC 89.3% and 99.8% | 786-0 renal 77.6% and 21.1% | COLO 205 colon 107% and 114% | DU-145 prostate 96.6% and 107% | K-562 leukemia 55.8% | MALME-3M melanoma 106% and 78.2% | MDA-MB-231 breast 59.4% and 71.5% | RXF 393 renal 94.7% | SF-268 CNS 77% and 36.7% | SF-295 CNS 41.3% and 49.7% | UACC-257 melanoma 87.4% and 71.4% | M14 melanoma 101% and 105%

OC(CSc1ccccc1)CN1CCN(c2cccc(Cl)c2)CC1 (stereo not drawn)
inactive: NCI-H23 lung 104% and 96.6% | NCI-H226 lung 91.4% and 89.5% | NCI-H322M lung 108% and 102% | HOP-62 NSCLC 107% and 102% | NCI-H460 lung 114% and 109% | HOP-92 NSCLC 82% and 83.2% | 786-0 renal 94.8% and 105% | COLO 205 colon 105% and 99.9% | DU-145 prostate 116% and 105% | K-562 leukemia 84% and 97% | MDA-MB-231 breast 96.6% and 96.3% | RXF 393 renal 106% and 93.8% | SF-268 CNS 100% and 99.1% | SF-295 CNS 110% and 105% | SF-539 CNS 113% and 105% | UACC-257 melanoma 93.6% and 95% | M14 melanoma 100% and 93.8%
